AGP1 TOR yeast = yeast TOR pathway AGP1-GFP modulation | S. cerevisiae AGP1-GFP multiplex flow cytometry, 3 h; GFP as percent of DMSO wells | hit rate 0.02% among 320,000 | GFP response vs DMSO, % at 10 µM;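 active = GFP response relative to DMSO above a set limit, near screen average plus 3 SD, cut at about 150% in these data; inconclusive = fewer than 70 cells counted for the yeast strain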;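 note: median GFP channel fluorescence of the gated AGP1 strain per well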
CIT2 TOR yeast = modulators of TOR pathway CIT2-GFP in S. cerevisiae. S. cerevisiae CIT2-GFP strain, flow cytometry, 3 h; 100 means same as DMSO wells. GFP response vs DMSO, % at 10 µM. hit rate 0.065% among 320,000;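 active = GFP response relative to DMSO above a set limit, near the screen mean plus 3 SD, cut at about 150% in these data; inconclusive = Fewer than 70 cells measured for a yeast strain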;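 note: ratio of well median GFP fluorescence to mean of DMSO wells on the plate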
MEP2-GFP yeast = modulators of TOR pathway MEP2-GFP in S. cerevisiae; S. cerevisiae MEP2-GFP strain, flow cytometry GFP, 3 h; 100% = DMSO control level; GFP response vs DMSO, % at 10 µM; hit rate 0.51% among 330,000;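 active = GFP response versus DMSO above a set limit, roughly screen mean plus 3 SD, cut at about 180% in these data; inconclusive = fewer than 70 cells counted for a yeast strain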;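 note: median GFP fluorescence of the barcode-gated MEP2-GFP cells per well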
RPL19A TOR yeast = modulators of TOR pathway RPL19A-GFP in S. cerevisiae | percent response vs DMSO, % at 10 µM | S. cerevisiae RPL19A-GFP strain, flow cytometry, 3 h; hits give low values | hit rate 0.3% among 330,000 | AID 2025;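 active = percent response vs DMSO below 50%; inconclusive = fewer than 70 events counted for the yeast strain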;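 note: median channel GFP fluorescence of the barcoded RPL19A-GFP strain; lower means less RPL19A-GFP as with rapamycin TOR inhibition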
LAP4 TOR yeast = modulators of TOR pathway LAP4-GFP in S. cerevisiae; S. cerevisiae LAP4-GFP multiplex, flow cytometry GFP, 3 h; median GFP as percent of DMSO wells; GFP response vs DMSO, % at 10 µM; hit rate 0.34% among 320,000; AID 2023;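 active = GFP response vs DMSO above a set limit, about the screen mean plus 3 SD, cut at about 150% in these data; inconclusive = under 70 cell events counted for the yeast strain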
Numbers stand for hits; [ ] = dose if it differs, or a comment. Only some compounds are listed: those with a hit (about 0.93% of all), similar ones and a draw of the others.

How did CC(=O)COc1cc(C)cc2oc(=O)cc(-c3ccccc3)c12 do in these assays?
AGP1 TOR yeast: inactive; CIT2 TOR yeast: inactive; MEP2-GFP yeast: inactive; RPL19A TOR yeast: inactive; LAP4 TOR yeast: inactive

How did O=C(C1=C(O)C(=O)N(c2ncccn2)C1c1ccc(F)cc1)c1ccco1 (stereo unspecified) do in these assays?
MEP2-GFP yeast: 506[may fluoresce violet]; RPL19A TOR yeast: 43[may fluoresce violet]

What do the screens show for `C#CCNC(=O)C1=C[C@H](c2ccc3c(c2)OCO3)[C@@H](CCCO)[C@H](OCC)O1`?
AGP1 TOR yeast: inconclusive; CIT2 TOR yeast: inconclusive; MEP2-GFP yeast: 300[may fluoresce violet]; RPL19A TOR yeast: 46[may fluoresce violet]; LAP4 TOR yeast: inactive

Results for COc1ccc(C(=O)OCC(=O)c2ccccc2)cc1S(=O)(=O)N1CCOCC1 ?
AGP1 TOR yeast: inconclusive; CIT2 TOR yeast: inconclusive; MEP2-GFP yeast: 394.5[may fluoresce violet]; RPL19A TOR yeast: inactive; LAP4 TOR yeast: inactive

What do the screens show for `C#CCOCCOCCOCCNc1nc(N2CCN(C(=O)CCCCCCCCCCNC(=O)[C@H]([C@@H](C)CC)n3cc(CCCCCN)nn3)CC2)nc(N2CCN(C(=O)CCCCCCCCCCNC(=O)[C@H]([C@@H](C)CC)n3cc(CCCCN=C(N)N)nn3)CC2)n1`?
AGP1 TOR yeast: inactive; CIT2 TOR yeast: inactive; MEP2-GFP yeast: inactive; RPL19A TOR yeast: inactive; LAP4 TOR yeast: inactive

What do the screens show for `COc1ccc(NC(=S)N2CCC(c3ccccc3)C2)cc1` (stereo unspecified)?
AGP1 TOR yeast: inactive; CIT2 TOR yeast: inactive; MEP2-GFP yeast: 249; RPL19A TOR yeast: inactive; LAP4 TOR yeast: inactive

What do the screens show for `NS(=O)(=O)c1ccc(CCN=C(NS(=O)(=O)c2cccs2)c2ccccc2)cc1`?
AGP1 TOR yeast: inactive; CIT2 TOR yeast: inactive; MEP2-GFP yeast: inactive; RPL19A TOR yeast: inactive; LAP4 TOR yeast: inactive

What do the screens show for `Nc1nc(SCC(=O)Nc2cc(C(F)(F)F)ccc2N2CCOCC2)n[nH]1`?
AGP1 TOR yeast: inactive; CIT2 TOR yeast: inactive; MEP2-GFP yeast: 180.7; RPL19A TOR yeast: inactive; LAP4 TOR yeast: inactive

What do the screens show for `CN(C)Cc1c(O)c(Cl)cc2c3c(c(=O)oc12)CCCC3`?
AGP1 TOR yeast: inactive; CIT2 TOR yeast: inconclusive; MEP2-GFP yeast: 175.0[may fluoresce violet]; RPL19A TOR yeast: inactive; LAP4 TOR yeast: inactive

What do the screens show for `CCCN1C[C@H](CSC)C[C@@H]2c3cccc4[nH]cc(c34)C[C@H]21`?
AGP1 TOR yeast: inconclusive; CIT2 TOR yeast: inconclusive; MEP2-GFP yeast: 203[may fluoresce violet]; RPL19A TOR yeast: 34[may fluoresce violet]; LAP4 TOR yeast: inactive

How did N#Cc1cncc(-c2ccc3c(c2)OCCOCCOCCOCCOCCO3)n1 do in these assays?
AGP1 TOR yeast: inconclusive; CIT2 TOR yeast: inconclusive; MEP2-GFP yeast: 233.3[may fluoresce violet]; RPL19A TOR yeast: 24.9[may fluoresce violet]; LAP4 TOR yeast: inactive

Results for CCNC(=S)/N=C(\N)Nc1nc(C)c2cc(C)ccc2n1 ?
AGP1 TOR yeast: inactive; CIT2 TOR yeast: inconclusive; MEP2-GFP yeast: inactive; RPL19A TOR yeast: 45.8[may fluoresce violet]; LAP4 TOR yeast: inactive

Results for CC(=O)Nc1ccc(S(=O)(=O)N(C)CCOCc2ccccc2)cc1 ?
AGP1 TOR yeast: inactive; CIT2 TOR yeast: inactive; MEP2-GFP yeast: inactive; RPL19A TOR yeast: inactive; LAP4 TOR yeast: inactive

What do the screens show for `CCOC(=O)c1cc2c(=O)n3cccc(C)c3nc2n(Cc2ccco2)c1=NC(=O)c1ccccc1`?
AGP1 TOR yeast: inactive; CIT2 TOR yeast: inconclusive; MEP2-GFP yeast: 603.8[may fluoresce violet]; RPL19A TOR yeast: inactive; LAP4 TOR yeast: inactive

How did Cc1cc(NC(=O)CCS(=O)(=O)c2nc(-c3ccccc3)cc(C(F)(F)F)n2)no1 do in these assays?
AGP1 TOR yeast: inactive; CIT2 TOR yeast: inactive; MEP2-GFP yeast: inactive; RPL19A TOR yeast: inactive; LAP4 TOR yeast: inactive

What do the screens show for `Oc1c(N=Nc2ccccc2)sc2ccccc12`?
AGP1 TOR yeast: inactive; CIT2 TOR yeast: inconclusive; MEP2-GFP yeast: 192.3[may fluoresce violet]; RPL19A TOR yeast: inactive; LAP4 TOR yeast: inactive

How did COC(=O)c1cccc(NC(=O)CSc2nc(=O)cc(N)n2-c2ccccc2)c1 do in these assays?
AGP1 TOR yeast: inactive; CIT2 TOR yeast: inactive; MEP2-GFP yeast: inactive; RPL19A TOR yeast: inactive; LAP4 TOR yeast: inactive

What do the screens show for `CNC(=S)N(CCc1c(C)[nH]c2ccccc12)Cc1ccco1`?
AGP1 TOR yeast: inactive; CIT2 TOR yeast: inactive; MEP2-GFP yeast: inactive; RPL19A TOR yeast: inactive; LAP4 TOR yeast: inactive

Results for COCCCNC(=O)c1cc2c(-c3ccc(Cl)cc3)nn(C)c2s1 ?
AGP1 TOR yeast: inactive; CIT2 TOR yeast: inactive; MEP2-GFP yeast: inactive; RPL19A TOR yeast: inactive; LAP4 TOR yeast: inactive

Results for Cc1cccc(OCCn2cnc(Cl)c2Cl)c1 ?
AGP1 TOR yeast: inactive; CIT2 TOR yeast: inactive; MEP2-GFP yeast: inactive; RPL19A TOR yeast: inactive; LAP4 TOR yeast: inactive

Results for O=C(O)CNC(=O)C(Cc1ccccc1)NC(=O)OCc1ccccc1 (stereo unspecified) ?
AGP1 TOR yeast: inactive; CIT2 TOR yeast: inactive; MEP2-GFP yeast: inactive; RPL19A TOR yeast: inactive; LAP4 TOR yeast: inactive

What do the screens show for `COc1cccc(-c2nc(NCc3cccnc3)c3ccccc3n2)c1O`?
AGP1 TOR yeast: inactive; CIT2 TOR yeast: inconclusive; MEP2-GFP yeast: 560.8[may fluoresce violet]; RPL19A TOR yeast: 30.9[may fluoresce violet]; LAP4 TOR yeast: inactive

Results for CCOc1ccccc1C(=O)Nc1nncs1 ?
AGP1 TOR yeast: inactive; CIT2 TOR yeast: inactive; MEP2-GFP yeast: inactive; RPL19A TOR yeast: inactive; LAP4 TOR yeast: inactive

How did O=C1c2ccc([N+](=O)[O-])cc2C(=O)N1c1ccc(Cl)cn1 do in these assays?
AGP1 TOR yeast: inactive; CIT2 TOR yeast: inactive; MEP2-GFP yeast: inactive; RPL19A TOR yeast: inactive; LAP4 TOR yeast: inactive

How did Cc1nc2ccccc2n1Cc1ccc(Cl)cc1 do in these assays?
AGP1 TOR yeast: inactive; CIT2 TOR yeast: inactive; MEP2-GFP yeast: inactive; RPL19A TOR yeast: inactive; LAP4 TOR yeast: inactive

Results for Cc1nc2ccccc2n1CCC(=O)O ?
AGP1 TOR yeast: inactive; CIT2 TOR yeast: inactive; MEP2-GFP yeast: inactive; RPL19A TOR yeast: inactive; LAP4 TOR yeast: inactive

Results for CCCCCCOC(=O)C(C#N)c1nc2ccccc2nc1N1CCOCC1 (stereo unspecified) ?
AGP1 TOR yeast: inactive; MEP2-GFP yeast: inactive; RPL19A TOR yeast: inactive; LAP4 TOR yeast: inactive

What do the screens show for `CC(=O)Nc1ccc(C2CC(c3ccc(Cl)cc3)=NN2c2ccccc2)cc1` (stereo unspecified)?
AGP1 TOR yeast: inactive; CIT2 TOR yeast: inconclusive; MEP2-GFP yeast: 181[may fluoresce violet]; RPL19A TOR yeast: inactive; LAP4 TOR yeast: inactive

What do the screens show for `N#Cc1c(N)n(-c2ccc(C(=O)O)cc2)c2nc3ccccc3nc12`?
AGP1 TOR yeast: inconclusive; CIT2 TOR yeast: inconclusive; MEP2-GFP yeast: 209[may fluoresce violet]; RPL19A TOR yeast: inactive; LAP4 TOR yeast: inactive

Results for COc1ccc(NS(=O)(=O)c2cccc3ccccc23)cc1 ?
AGP1 TOR yeast: inactive; CIT2 TOR yeast: inactive; MEP2-GFP yeast: inactive; RPL19A TOR yeast: inactive; LAP4 TOR yeast: 183

Results for CC(=O)c1ccc(-c2ccccc2OC(F)(F)F)o1 ?
AGP1 TOR yeast: inactive; CIT2 TOR yeast: inactive; MEP2-GFP yeast: inactive; RPL19A TOR yeast: inactive; LAP4 TOR yeast: inactive

Screens deposited in PubChem by NMMLSC.
